# About 2,000 (36%) of roughly 5,500 compounds were called active. About 18% were inconclusive and are not listed. Some of the results follow. A number with no mark means an inactive call. Rule as the data show it: active = normalized growth mostly below about 0.91 (no sharp cut-off); inconclusive = no clear call, values can overlap the other calls; inactive = mostly above about 0.92.
# Assay: chemical genetic growth profiling, strain panel (AID 1159580);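 also: tested at 20 µM; growth read once vehicle control cultures reached saturation at 30 °C; 1 = growth at the plate median or of vehicle wells; lower values mean less growth of the strain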
# Details: S. cerevisiae deletion strains, growth OD
# [1] = locus YDR150W, strain NUM1, active compounds read low
# [2] = locus YGR078C, strain PAC10, active compounds read low
# [3] = locus YGR229C, strain SMI1, active compounds read low
# [4] = locus YJR075W, strain HOC1, active compounds read low
# [5] = locus YMR263W, strain SAP30, active compounds read low
# [6] = locus YNL153C, strain GIM3, active compounds read low
# [7] = locus YPL055C, strain LGE1, active compounds read low
# [8] = locus YPL241C, strain CIN2, active compounds read low
# [9] = locus YDL101C, strain DUN1, active compounds read low
# [10] = locus YHR030C, strain SLT2, active compounds read low
smiles,measurement,setting,value
CCN(CC)CCOC(=O)c1cc(Cl)c(N)cc1OC,normalized growth,"locus YAL040C, strain CLN3, active compounds read low",0.981
same,normalized growth,"locus YCL061C, strain MRC1 (second series), active compounds read low",1.01
same,normalized growth,[1],1
same,normalized growth,"locus YDR363W, strain ESC2, active compounds read low",1
same,normalized growth,"locus YER002W, strain NOP16, active compounds read low",1.02
same,normalized growth,[2],1.01
same,normalized growth,[3],1.01
same,normalized growth,[4],1.01
same,normalized growth,[5],1
same,normalized growth,"locus YMR307W, strain GAS1, active compounds read low",1
same,normalized growth,"locus YNL128W, strain TEP1, active compounds read low",1
same,normalized growth,[6],1
same,normalized growth,"locus YNL175C, strain NOP13, active compounds read low",1
same,normalized growth,"locus YNL197C, strain WHI3, active compounds read low",1.01
same,normalized growth,"locus YNL224C, strain SQS1, active compounds read low",1
same,normalized growth,"locus YOR083W, strain WHI5 (second series), active compounds read low",1.01
same,normalized growth,[7],0.954
same,normalized growth,[8],1
COC(=O)c1ccc(Cl)cc1NS(=O)(=O)c1ccc(OC)c(OC)c1,normalized growth,"locus YAL013W, strain DEP1, active compounds read low",1.01
same,normalized growth,"locus YBR229C, strain ROT2, active compounds read low",0.976
same,normalized growth,[9],0.987
same,normalized growth,[1],1.04
same,normalized growth,"locus YEL061C, strain CIN8, active compounds read low",1.01
same,normalized growth,[2],0.986
same,normalized growth,[3],1.02
same,normalized growth,[10],0.969
same,normalized growth,"locus YHR087W, strain rtc3, active compounds read low",1.02
same,normalized growth,"locus YJL187C, strain SWE1, active compounds read low",1
same,normalized growth,"locus YJR043C, strain POL32, active compounds read low",0.978
same,normalized growth,[4],0.984
same,normalized growth,"locus YKL190W, strain CNB1, active compounds read low",1.01
same,normalized growth,"locus YLR039C, strain RIC1, active compounds read low",0.934
same,normalized growth,"locus YLR058C, strain SHM2 (second series), active compounds read low",1.01
same,normalized growth,"locus YLR085C, strain ARP6, active compounds read low",1.01
same,normalized growth,"locus YLR262C, strain YPT6, active compounds read low",0.947
same,normalized growth,"locus YML094W, strain GIM5, active compounds read low",1.03
same,normalized growth,"locus YMR219W, strain ESC1, active compounds read low",1
same,normalized growth,[5],0.986
same,normalized growth,[6],0.996
same,normalized growth,"locus YNL298W, strain CLA4 (second series), active compounds read low",0.989
same,normalized growth,"locus YNL322C, strain KRE1, active compounds read low",1
same,normalized growth,"locus YNR030W, strain Alg12, active compounds read low",0.998
same,normalized growth,[7],0.966
same,normalized growth,[8],1.01
same,normalized growth,"locus YPR135W, strain CTF4, active compounds read low",0.999
COc1cc(Cl)ccc1N/N=C(/C#N)C(N)=O,normalized growth,"locus YAR019C, strain CDC15, active compounds read low",0.106 (active)
same,normalized growth,"locus YBL105C, strain PKC1, active compounds read low",0.0965 (active)
same,normalized growth,"locus YBR135W, strain CKS1, active compounds read low",0.109 (active)
same,normalized growth,"locus YBR136W, strain MEC1, active compounds read low",0.104 (active)
same,normalized growth,"locus YBR160W, strain CDC28, active compounds read low",0.104 (active)
same,normalized growth,"locus YDL017W, strain CDC7, active compounds read low",0.0952 (active)
same,normalized growth,"locus YDL028C, strain MPS1, active compounds read low",0.111 (active)
same,normalized growth,[9],0.124 (active)
same,normalized growth,"locus YDL108W, strain KIN28, active compounds read low",0.114 (active)
same,normalized growth,"locus YDL132W, strain cdc53, active compounds read low",0.102 (active)
same,normalized growth,"locus YDL214C, strain PRR2, active compounds read low",0.116 (active)
same,normalized growth,"locus YDR052C, strain DBF4, active compounds read low",0.0987 (active)
same,normalized growth,"locus YDR054C, strain cdc34, active compounds read low",0.104 (active)
same,normalized growth,"locus YDR226W, strain ADK1, active compounds read low",0.103 (active)
same,normalized growth,"locus YDR477W, strain SNF1, active compounds read low",0.115 (active)
same,normalized growth,"locus YER123W, strain YCK3, active compounds read low",0.112 (active)
same,normalized growth,"locus YER133W, strain GLC7, active compounds read low",0.12 (active)
same,normalized growth,"locus YFL009W, strain cdc4, active compounds read low",0.109 (active)
same,normalized growth,"locus YFL029C, strain CAK1, active compounds read low",0.109 (active)
same,normalized growth,"locus YFR003C, strain YPI1, active compounds read low",0.0947 (active)
same,normalized growth,"locus YFR019W, strain FAB1, active compounds read low",0.112 (active)
same,normalized growth,"locus YFR028C, strain CDC14, active compounds read low",0.106 (active)
same,normalized growth,"locus YGR040W, strain KSS1, active compounds read low",0.112 (active)
same,normalized growth,"locus YGR052W, strain FMP48, active compounds read low",0.153 (active)
same,normalized growth,"locus YGR092W, strain DBF2, active compounds read low",0.11 (active)
same,normalized growth,[10],0.194 (active)
same,normalized growth,"locus YHR079C, strain IRE1, active compounds read low",0.214 (active)
same,normalized growth,"locus YHR082C, strain KSP1, active compounds read low",0.221 (active)
same,normalized growth,"locus YHR205W, strain SCH9, active compounds read low",0.0135 (active)
same,normalized growth,"locus YIL147C, strain SLN1, active compounds read low",0.107 (active)
same,normalized growth,"locus YJL095W, strain BCK1, active compounds read low",0.189 (active)
same,normalized growth,"locus YJL128C, strain PBS2, active compounds read low",0.103 (active)
same,normalized growth,"locus YJL157C, strain FAR1, active compounds read low",0.105 (active)
same,normalized growth,"locus YJR016C, strain ILV3, active compounds read low",0.0991 (active)
same,normalized growth,"locus YJR066W, strain TOR1 (second series), active compounds read low",0.112 (active)
same,normalized growth,"locus YJR066W, strain TOR1, active compounds read low",0.181 (active)
same,normalized growth,"locus YKL048C, strain ELM1, active compounds read low",0.128 (active)
same,normalized growth,"locus YKL067W, strain YNK1, active compounds read low",0.119 (active)
same,normalized growth,"locus YKL101W, strain HSL1, active compounds read low",0.106 (active)
same,normalized growth,"locus YKL193C, strain SDS22, active compounds read low",0.106 (active)
same,normalized growth,"locus YKL203C, strain TOR2, active compounds read low",0.116 (active)
same,normalized growth,"locus YLR113W, strain HOG1, active compounds read low",0.262 (active)
same,normalized growth,"locus YLR133W, strain CKI1, active compounds read low",0.111 (active)
same,normalized growth,"locus YLR403W, strain SFP1, active compounds read low",0.00868 (active)
same,normalized growth,"locus YML070W, strain DAK1, active compounds read low",0.114 (active)
same,normalized growth,"locus YMR001C, strain CDC5, active compounds read low",0.108 (active)
same,normalized growth,"locus YMR205C, strain PFK2 (second series), active compounds read low",0.104 (active)
same,normalized growth,"locus YMR277W, strain FCP1, active compounds read low",0.106 (active)
same,normalized growth,"locus YNL006W, strain LST8, active compounds read low",0.0981 (active)
same,normalized growth,"locus YNL020C, strain ARK1, active compounds read low",0.11 (active)
same,normalized growth,"locus YNL161W, strain CBK1, active compounds read low",0.106 (active)
same,normalized growth,"locus YNL183C, strain NPR1, active compounds read low",0.148 (active)
same,normalized growth,"locus YNL207W, strain RIO2, active compounds read low",0.107 (active)
same,normalized growth,"locus YNL222W, strain SSU72, active compounds read low",0.105 (active)
same,normalized growth,"locus YNL307C, strain MCK1 (second series), active compounds read low",0.12 (active)
same,normalized growth,"locus YOL078W, strain AVO1, active compounds read low",0.105 (active)
same,normalized growth,"locus YOL136C, strain PFK27, active compounds read low",0.115 (active)
same,normalized growth,"locus YOR061W, strain CKA2, active compounds read low",0.0994 (active)
same,normalized growth,"locus YOR119C, strain RIO1, active compounds read low",0.115 (active)
same,normalized growth,"locus YOR231W, strain MKK1, active compounds read low",0.231 (active)
same,normalized growth,"locus YOR329C, strain SCD5, active compounds read low",0.102 (active)
same,normalized growth,"locus YPL031C, strain PHO85, active compounds read low",0.107 (active)
same,normalized growth,"locus YPL153C, strain RAD53, active compounds read low",0.111 (active)
same,normalized growth,"locus YPL204W, strain HRR25, active compounds read low",0.117 (active)
same,normalized growth,"locus YPL209C, strain IPL1, active compounds read low",0.0959 (active)
same,normalized growth,"locus YPL256C, strain CLN2, active compounds read low",0.231 (active)
same,normalized growth,"locus YPR025C, strain CCL1, active compounds read low",0.107 (active)
same,normalized growth,"locus YPR106W, strain ISR1, active compounds read low",0.0943 (active)
same,normalized growth,"locus YPR111W, strain DBF20, active compounds read low",0.108 (active)
same,normalized growth,"strain NNK1, active compounds read low",0.0995 (active)
same,normalized growth,"strain TSCII, active compounds read low",0.107 (active)

# Source: PubChem BioAssay AID1159580 (chemical genetic matrix, 2015)
